Source: PubChem (The Scripps Research Institute Molecular Screening Center)
DAX1 inh-1 – DAX1 (NR0B1) inhibitors, primary screen, cell-based, HEK293, Gal4-DAX1, luciferase luminescence | Nuclear receptor subfamily 0 group B member 1 (Homo sapiens), P51843 | HEK293 Gal4-DAX1 luciferase reporter | 0.99% of 340,000 active | inhibition, % at 6.75 µM;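 active = inhibition above the mean over all tested compounds plus 3 SD, cut at about 4.2% in these data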;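 also: 0% = DAX1-transfected cells with DMSO and 100% = empty-vector control cells with DMSO; inhibition shows as a rise in luminescence from relieved DAX1 repression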
Target sequence (P51843 207-470 limits assumed): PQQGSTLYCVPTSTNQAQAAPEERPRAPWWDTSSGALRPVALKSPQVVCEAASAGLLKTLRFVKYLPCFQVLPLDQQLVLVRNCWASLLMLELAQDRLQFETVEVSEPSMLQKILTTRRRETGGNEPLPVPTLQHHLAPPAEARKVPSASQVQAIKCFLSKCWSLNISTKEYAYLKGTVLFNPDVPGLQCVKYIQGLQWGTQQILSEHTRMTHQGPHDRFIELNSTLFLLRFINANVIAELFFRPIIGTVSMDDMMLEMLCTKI
hcDAF-12 act – H. contortus DAF-12 nuclear receptor activators, primary screen, cell-based, luminescence, HEK293, lit1-tk-luc reporter; HEK293 hcDAF-12 lit1-tk-luc reporter; 0% DMSO, 100% Δ7-dafachronic acid; AID 652067, 2013; activation, % at 6.8 µM; 1.4% of 370,000 active;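 active = activation above the mean of all tested compounds plus 3 SD, cut at about 5.5% in these data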;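 also: 100% = response to 3 µM Δ7-dafachronic acid high control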
DAX1 inh-2 – DAX1 (NR0B1) inhibitors on StAR promoter, primary screen, cell-based, luminescence, SF-1 (NR5A1), full-length DAX-1 | HEK293T StAR-luciferase reporter, SF-1/DAX-1 repression relief | inhibition, % at 6.8 µM | 1.1% of 370,000 active;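 active = inhibition above the mean over all tested compounds plus 3 SD, cut at about 3.6% in these data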;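 also: 0% = DAX-1 cells with DMSO and 100% = cells lacking DAX-1 with DMSO; higher inhibition means more luminescence from relief of DAX-1 repression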
ssDAF-12 act – S. stercoralis DAF-12 nuclear receptor activators, primary screen, cell-based, luminescence, HEK293, GRIP1 co-expression, lit1-tk-luc. activation, % at 6.8 µM. 1% of 370,000 active. HEK293 ssDAF-12/GRIP1 lit1-tk-luc reporter; % of 3 µM dafachronic acid response. AID 652126, 2013;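 active = activation above the mean over all tested compounds plus 3 SD, cut at about 0.9% in these data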;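 also: 0% = DMSO-only wells and 100% = 3 µM delta7-dafachronic acid wells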
hgDAF12 agonist – H. glycines DAF-12 receptor agonists, primary screen, cell-based, luminescence, HEK293, GAL4 fusion, UAS-luciferase; Nuclear hormone receptor DAF-12 (Heterodera glycines), GAL4 fusion; AID 687014, 2013; activation, % at 6.8 µM; 1.8% of 370,000 active; HEK293 GAL4-hgDAF12 UAS-luciferase reporter, agonist luminescence; normalized to butyrate control;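 active = activation above a cutoff set at the mean of all screened compounds plus 3 SD, cut at about 10% in these data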;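 also: 0% = DMSO wells and 100% = sodium butyrate wells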
DAX1 inh confirm – DAX1 (NR0B1) inhibitors relieving SF-1 repression, confirmation, cell-based, luminescence, HEK293T, full-length DAX-1, SF-1 activated StAR promoter; shares compounds with DAX1 inh-2; 87% of 2,400 active; inhibition, % at 6.8 µM; HEK293T StAR-promoter luciferase reporter, SF-1/DAX-1 repression;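 active = inhibition above the average of every tested compound plus 3 SD, cut at about 3.8% in these data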;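 also: 0% = DAX-1 cells with DMSO and 100% = no DAX-1 control cells with DMSO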
SF1 AF2mut Luc – StAR reporter signal changes without DAX1, counter-screen for DAX1 inhibitor project, cell-based, luminescence, AF-2 mutant SF-1, transactivation. shares compounds with DAX1 inh-2. HEK293 StAR-luciferase, SF-1 AF2 mutant. inhibition, % at 6.8 µM. 78% of 2,400 active. AID 652136, 2013;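 active = inhibition above the mean of all tested compounds plus 3 SD, cut at about 3% in these data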;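 also: 0% = DAX-1 transfected cells with DMSO and 100% = cells without DAX-1 with DMSO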
LXRb hcDAF ctr – LXR agonists, Gal4 luciferase reporter, confirmation, counter-screen for hcDAF-12 agonist project, cell-based, luminescence, HEK293, H. contortus campaign | HEK293 Gal4-LXR tk-luc reporter, 24 h; normalized: DMSO 0%, positive control 100% | activation, % at 6.8 µM | AID 743027, 2013 | 3,400 tested, under 10 active | shares compounds with hcDAF-12 act;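 active = mean percent activation of the reporter above a cutoff set as the average over tested compounds plus their standard deviation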
Target sequence (P55055 whole entry, looked up, the tested form may be a part): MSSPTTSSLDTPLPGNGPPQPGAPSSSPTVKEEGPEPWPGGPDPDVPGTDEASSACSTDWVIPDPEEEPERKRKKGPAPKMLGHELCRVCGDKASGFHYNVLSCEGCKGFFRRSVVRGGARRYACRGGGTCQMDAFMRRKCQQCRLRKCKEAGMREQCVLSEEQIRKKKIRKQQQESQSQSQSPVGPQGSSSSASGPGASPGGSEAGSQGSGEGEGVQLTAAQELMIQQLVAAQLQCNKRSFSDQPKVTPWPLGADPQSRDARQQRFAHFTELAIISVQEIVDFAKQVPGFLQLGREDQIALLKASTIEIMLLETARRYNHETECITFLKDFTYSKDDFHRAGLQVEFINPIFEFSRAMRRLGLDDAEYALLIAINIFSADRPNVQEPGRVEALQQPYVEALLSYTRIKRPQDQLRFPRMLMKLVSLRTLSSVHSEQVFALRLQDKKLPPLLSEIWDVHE
hcDAF12 conf – H. contortus DAF-12 receptor agonists, confirmation, cell-based, luminescence, HEK293, lit1-tk-luc, triplicate. activation, % at 6.8 µM. HEK293 hcDAF-12 lit1-tk-luc reporter; % of Δ7-dafachronic acid response. shares compounds with hcDAF-12 act. AID 743032, 2013. 61% of 3,400 active;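 active = mean activation across triplicate tests above the threshold derived from the earlier primary screen, cut at about 5.5% in these data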;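 also: 0% = DMSO only wells and 100% = 3 µM Δ7-dafachronic acid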
hgDAF12 conf – H. glycines DAF-12 receptor agonists, confirmation, cell-based, luminescence, HEK293, GAL4-LBD fusion; shares compounds with hgDAF12 agonist; HEK293 GAL4-hgDAF12 luciferase reporter, agonist mode; percent of butyrate response; activation, % at 6.8 µM; 80% of 3,300 active; AID 743050, 2013;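 active = mean activation over triplicate wells above the hit cutoff derived from the earlier primary screen, cut at about 11% in these data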;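 also: 0% = DMSO low control and 100% = 2 mM sodium butyrate high control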
LXR ag 2 – LXR agonists, Gal4 luciferase reporter, confirmation, counter-screen for hgDAF-12 agonist project, cell-based, luminescence, HEK293, H. glycines campaign | shares compounds with hgDAF12 agonist | 24 h | activation, % at 6.8 µM | 3,300 tested, under 10 active | AID 743051, 2013;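 active = mean activation of the triplicate above a set limit carried over from the primary screen, none filed active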
Numbers without * were called inactive; nt = no result shown. A selection: hits, their analogues and other compounds. The true share with any hit is near 4.1%.

SMILES | DAX1 inh-1 | hcDAF-12 act | DAX1 inh-2 | ssDAF-12 act | hgDAF12 agonist | DAX1 inh confirm | SF1 AF2mut Luc | hgDAF12 conf | LXR ag 2 | others
O=C(Nc1cccc(Br)c1)c1cc2ccccc2o1 | 4.3* | 9.1* | 5.1* | 0 | 26* | 12* | 7.0* | 21* | 1 | LXRb hcDAF ctr=1;hcDAF12 conf=5.9*
Cn1nc(C(=O)Nc2cccc(S(=O)(=O)N3CCCCC3)c2)c2ccccc2c1=O | 2 | -1 | -2 | -1 | -4 | nt | nt | nt | nt
COc1ccc2nc(Nc3ccccc3)sc2c1 | 3 | 5 | 7.3* | 0 | 26* | 12* | 9.5* | 14* | 1
Cn1c(-c2nonc2N)nc2ccccc21 | -1 | -3 | 0 | -2 | 5 | nt | nt | nt | nt
Cc1cc([N+](=O)[O-])ccc1NC(=O)c1csc(C)c1C | 3 | 3 | 5.5* | 0 | 19* | 4.5* | 2.9* | 19* | 1
Cc1c(C(=O)N2c3ccccc3CC2C)oc2ccccc12 (stereo unspecified) | 3 | 11* | 5.3* | 2.3* | 18* | 8.8* | 6.1* | 20* | 1 | LXRb hcDAF ctr=1;hcDAF12 conf=17*
CCC(=O)Nc1ccc2c(c1)ncn2-c1ccc(C)cc1 | 2 | 3 | 7.4* | 0 | 13* | 9.0* | 5.5* | 11* | 0
c1ccc(-c2ncc3c(ccc4ccccc43)n2)cc1 | 4 | 23* | 6.3* | 3.6* | 17* | 12* | 3.8* | 17* | 1
CCOC(=O)C1=NOC(C(=O)Nc2cc(C)cc(C)c2)(C(=O)C2CC2)C1 (stereo unspecified) | nt | -2 | 1 | -1 | 1 | nt | nt | nt | nt
Cc1ccc(-c2nn(-c3ccccc3)cc2C(=O)N2CCN(C3CCS(=O)(=O)C3)CC2)cc1 (stereo unspecified) | 1 | 2 | -1 | -1 | -1 | nt | nt | nt | nt
O=C(Nc1ccc2c(c1)OCO2)c1ccc(Cl)cc1Cl | 0 | 11* | 16* | 0 | 18* | 14* | 5.0* | 17* | 1 | LXRb hcDAF ctr=2;hcDAF12 conf=6.6*
O=C1NC(=O)c2cc(NC(=O)C3CCCO3)ccc21 (stereo unspecified) | 0 | 1 | 0 | -2 | 4 | nt | nt | nt | nt
O=C(Nc1csc(Cc2c(Cl)cccc2Cl)n1)NN1CCOCC1 | 0 | -2 | -1 | -1 | -3 | nt | nt | nt | nt
O=C(CCc1nc2ccccc2c(=O)[nH]1)NCc1ccccn1 | 1 | -1 | 0 | -1 | 3 | nt | nt | nt | nt
Cc1ccc(SCC(=O)Nc2nnc(C(C)(C)C)s2)cc1 | 0 | -2 | 0 | -2 | -2 | nt | nt | nt | nt
CSCCC(NS(=O)(=O)c1ccccc1F)C(=O)OCc1ccccc1Cl (stereo unspecified) | -2 | -2 | -1 | -2 | -1 | nt | nt | nt | nt
COc1ccc(-c2cn3cccc(C)c3n2)cc1F | 2 | 7.9* | 5.0* | 1.0* | 18* | 14* | 9.0* | 16* | 1 | LXRb hcDAF ctr=1;hcDAF12 conf=5
O=S1(=O)CC(c2ccccc2)=NN=C(c2ccccc2)C1 | 3 | 9.5* | 7.6* | 1.5* | 17* | 11* | 3.9* | 16* | 1 | LXRb hcDAF ctr=1;hcDAF12 conf=8.5*
Cc1cccn2cc(-c3ccc(Cl)cc3)nc12 | 1 | 18* | 9.3* | 2.6* | 16* | 11* | 4.0* | 18* | 1 | LXRb hcDAF ctr=1;hcDAF12 conf=18*
Cn1nnnc1SCC(=O)Nc1ccc2c(c1)OCCO2 | 4 | 3 | 6.5* | 0 | 15* | 8.2* | 3 | 14* | 1
CCOc1ccc(NC(=O)c2ccc(NC(=O)COC(=O)Cc3ccc(OC)cc3)cc2)cc1 | 1 | 0 | 1 | -1 | 5 | nt | nt | nt | nt
O=C(CSc1nnc(-c2cccnc2)o1)Nc1ccccc1F | 1 | 3 | 8.4* | 0 | 14* | 11* | 4.4* | 12* | 1
COc1ccc2oc(C(=O)NC3CCCCC3)c(C)c2c1 | 2 | 5.8* | 6.2* | 0 | 16* | 7.0* | 5.9* | 14* | 1
CC1CCCC(C)N1C(=O)CSc1nnc(-c2cccs2)o1 (stereo unspecified) | 2 | 5 | 4.7* | 0 | 18* | 11* | 8.0* | 17* | 1
Fc1ccccc1NC(=S)Nc1ccc(CN2CCOCC2)cc1 | 0 | -1 | 0 | -1 | 0 | nt | nt | nt | nt
COc1cccc(CNc2ccc(Br)cn2)c1O | 1 | 6.8* | 4.5* | 1.1* | 19* | 12* | 6.1* | 18* | 1 | LXRb hcDAF ctr=1;hcDAF12 conf=6.0*
O=C(NN=C1CCCCCC1)c1cccs1 | 3 | 8.0* | 13* | 1 | 25* | 1 | 1 | 6 | 0 | LXRb hcDAF ctr=0;hcDAF12 conf=2
CC(=O)Nc1nc2c(C)cc(NC(=O)C3CCCCC3)cc2s1 | 2 | 0 | 1 | 1 | 1 | nt | nt | nt | nt
CCc1nnc(NC(=O)c2sc3nc4c(cc3c2N)CCCCCC4)s1 | 3 | 3 | 2 | -1 | 2 | nt | nt | nt | nt
